# High-throughput results (PubChem)
# The list is not random: actives were taken first. Their share in the collection is about 2.9%.
# ADAM10 inh: human ADAM10 inhibitors, primary screen, biochemical, QFRET, HTS; actives 0.62% (n = 370,000); Disintegrin and metalloproteinase domain-containing protein 10 (Homo sapiens), O14672; inhibition, % at 7 µM; recombinant ADAM10, EDANS/DABCYL FRET peptide cleavage, 3 h;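 active = inhibition above a per-campaign cutoff equal to the mean of compounds falling between control-based bounds plus 3 SD, cut at about 20% in these data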;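 also: 0% = DMSO wells while the 100% control is not disclosed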
# PLCb3 inh: human PLC-beta3 inhibitors, primary screen, biochemical, fluorescence | inhibition, % at 12.2 µM | AID 720704, 2013 | actives 0.18% (n = 370,000) | Purified PLC-beta3, fluorogenic substrate; in the data active = inhibition above about 11%;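 also: 0% = median of compound wells on plate and 100% = full blocker control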
# KLK7 zymogen act: proKLK7 zymogen activators, primary screen, biochemical, fluorescence intensity. Kallikrein-7 (Homo sapiens), P49862. purified proKLK7, EDANS-DABCYL substrate fluorescence; 100% is mature enzyme control, 0% vehicle. activation, % at 7 µM. actives 0.9% (n = 370,000). AID 652039, 2013;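 active = activation above the mean of all tested compounds plus 3 SD, computed per campaign excluding outliers beyond control limits, cut at about 13% in these data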
# Target sequence (P49862 whole entry, looked up): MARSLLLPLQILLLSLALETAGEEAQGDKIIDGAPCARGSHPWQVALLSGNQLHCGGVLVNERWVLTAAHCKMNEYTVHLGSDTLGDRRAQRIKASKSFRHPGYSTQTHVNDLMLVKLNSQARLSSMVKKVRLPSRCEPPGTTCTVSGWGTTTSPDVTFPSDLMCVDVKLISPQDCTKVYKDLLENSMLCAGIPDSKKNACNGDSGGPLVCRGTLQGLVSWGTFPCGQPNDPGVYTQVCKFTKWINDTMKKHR
# PLCg1 inh: PLC-gamma1 enzyme inhibitors, primary screen, biochemical, fluorescence, purified enzyme | inhibition, % at 12.2 µM | 1-phosphatidylinositol 4,5-bisphosphate phosphodiesterase gamma-1 (Homo sapiens), P19174 | actives 0.84% (n = 370,000) | fluorogenic substrate; in the data active = inhibition above about 9.5%
# ADAM17 inh: ADAM17 inhibitors, primary screen, biochemical, QFRET | Disintegrin and metalloproteinase domain-containing protein 17 (Homo sapiens), P78536 | inhibition, % at 6.95 µM | actives 0.83% (n = 370,000) | AID 720648, 2013 | recombinant ADAM17, EDANS/DABCYL FRET peptide cleavage;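 active = inhibition above the mean of compounds lying between control limits plus 3 SD, set per campaign, cut at about 8.5% in these data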;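 also: 0% = DMSO-only wells as the low control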
# ADAM10 confirm: human ADAM10 inhibitors, confirmation, biochemical, QFRET, triplicate. actives 1% (n = 2,100). inhibition, % at 6.95 µM. ADAM10 QFRET peptide cleavage, EDANS fluorescence. AID 743208, 2013. shares compounds with ADAM10 inh;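 active = inhibition above about 20% chosen separately for each screening run, limit read from the data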;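 also: 0% = DMSO wells and 100% = marimastat wells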
# ADAM17 ctr: ADAM17 inhibitors, counter-screen for ADAM10 exosite inhibitor project, biochemical, QFRET, high throughput; AID 743214, 2013; inhibition, % at 6.95 µM; actives 0.5% (n = 2,100); ADAM17 QFRET peptide cleavage, EDANS fluorescence; shares compounds with ADAM10 inh;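 active = mean triplicate inhibition above the solvent-only control wells' mean plus 3 SD, cut at about 12% in these data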;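 also: 0% = DMSO wells and 100% = marimastat wells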
# ADAM10 counter: ADAM10 inhibitors, counter-screen for ADAM17 exosite inhibitor project, biochemical, FRET, human ADAM10 | inhibition, % at 6.95 µM | actives 47% (n = 2,900) | shares compounds with ADAM17 inh | recombinant ADAM10, EDANS/DABCYL FRET peptide cleavage, 3 h;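 active = mean inhibition over the triplicate runs exceeds the activity threshold set in the earlier primary screen, cut at about 20% in these data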;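 also: 0% = DMSO wells and 100% = marimastat wells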
# ADAM17 confirm: ADAM17 inhibitors, hit retest, confirmation, biochemical, QFRET peptide cleavage | shares compounds with ADAM17 inh | recombinant ADAM17, EDANS/DABCYL QFRET peptide cleavage | inhibition, % at 6.95 µM | actives 65% (n = 2,900);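 active = mean inhibition across replicates above the hit cutoff set in the primary screen, cut at about 8.5% in these data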;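 also: 0% = DMSO wells and 100% = marimastat wells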
# An asterisk follows results filed as active; i = inactive; . = no result given.
SMILES,ADAM10 inh,PLCb3 inh,KLK7 zymogen act,PLCg1 inh,ADAM17 inh,ADAM10 confirm,ADAM17 ctr,ADAM10 counter,ADAM17 confirm
COc1cc(NC(=O)CN2C(=O)C(c3ccccc3)=NC23CCCCCC3)cc(OC)c1,30*,3,0,5,8.7*,2,1,6,5
O=C(CSc1nc2ccccc2c(=O)n1-c1ccccc1)N1CCc2ccccc21,3,5,0,6,2,.,.,.,.
CCN(c1ccccc1)S(=O)(=O)c1ccc(Cl)c(NC(=O)Nc2ccc(Cl)cc2C#N)c1,-58,-35,-1,-27,-14,.,.,.,.
Cc1ccc2[nH]c(CNC(=O)c3ccc(F)cc3)cc2c1,-5,-3,0,-2,-2,.,.,.,.
COCCNC(=O)CCCn1c(=O)c2cc(OC)c(OC)cc2n(CC(=O)c2ccc(Cl)cc2)c1=O,1,0,0,1,-5,.,.,.,.
Cc1ccc(C2CC2C(=O)NNC(=S)Nc2cccc(Cl)c2)cc1 (stereo not given),39*,4,0,7,22*,7,1,24*,11*
CCOc1cc(/C=N/NC(=O)CNc2cccc(C)c2)ccc1OC(=O)c1ccccc1,25*,2,0,6,12*,8,3,33*,16*
Cc1ccc(C(=O)NNC(=S)NC(=O)c2ccc(Cl)cc2)cc1,20*,-4,0,0,12*,1,1,13,7
Clc1ccc(SCCN2CCNCC2)cc1,-3,2,0,1,-4,.,.,.,.
OCCNc1nc(Nc2ccccc2Oc2ccccc2)nc(N2CCCC2)n1,27*,2,0,6,12*,7,1,21*,13*
O=C(NC1CCCCN(Cc2ccc(Cl)cc2)C1=O)C(c1ccccc1)c1ccccc1 (stereo not given),22*,0,0,2,4,6,4,.,.
COc1ccc(N(CC(=O)Nc2ccc(F)cc2)S(=O)(=O)c2ccccc2[N+](=O)[O-])c(OC)c1,25*,2,1,9,11*,2,1,32*,14*
CCOC(=O)Cc1csc(NC(=O)CCc2ccccc2)n1,-1,-6,0,2,-3,.,.,.,.
COc1ccc(CCN2CC(C(=O)NCCc3ccccc3)CC2=O)cc1OC (stereo not given),-2,-4,1,-1,-3,.,.,.,.
COC(=O)[C@]12C[C@H](CC(=O)NCCC(C)C)C(=O)N(Cc3cccc4ccccc34)C1=C[C@H](C(C)C)O[C@@H]2C1CC1,20*,6,1,0,8.6*,12,4,34*,22*
CCCCN(CC)CCCNC(=O)c1cc2c(=O)n(CC)c3ccccc3c2s1,i,-87,11,-70,-237,.,.,.,.
Oc1ccc(Cl)cc1-c1cc(-c2ccccc2Cl)[nH]n1,5,2,0,1,3,.,.,.,.
COc1ccc(-c2cc(=O)c3c(O)cc(OC4OC(COC5OC(C)C(O)C(O)C5O)C(O)C(O)C4O)cc3o2)cc1O (stereo not given),-17,1,0,3,-3,.,.,.,.
Cc1ccc(-n2c(SCC(=O)Nc3cccc(S(N)(=O)=O)c3)nc3ccccc32)cc1,20*,1,0,-20,12*,11,4,26*,14*
COc1cc(CNS(=O)(=O)c2ccc3c(c2)CC(C)N3C(=O)C2CCC2)cc(OC)c1OC (stereo not given),2,1,1,3,4,.,.,.,.
Cc1ccc(NS(=O)(=O)c2ccc(NC(=O)c3cccc(NC(=O)C(C)C)c3)cc2)cc1,24*,-1,0,-2,6,3,1,.,.
COc1ccc(S(=O)(=O)Nc2ccc(Nc3ccccc3)cc2)cc1,21*,-4,0,7,12*,7,1,13,11*
Cc1c(O)ccc(C(=O)COc2ccccc2F)c1O,22*,4,-1,8,12*,1,0,27*,12*
O=C(Nc1cccc(C(F)(F)F)c1)N1CCC(c2nc(-c3ccc(F)cc3)no2)CC1,21*,0,0,1,9.6*,6,2,34*,17*
COc1ccc(Cl)cc1-c1n[nH]c(=S)n1C1CCCCC1,29*,4,-1,6,8.7*,0,0,34*,21*
CC(O)(c1ccccc1)c1nc(-c2cc3ccccc3o2)cs1 (stereo not given),26*,2,1,-1,8.7*,13,4,30*,15*
O=S(=O)(NCC(Nc1ccc(Cl)cc1)c1ccccc1)c1ccccc1 (stereo not given),53*,10,1,9,26*,11,3,46*,22*
COc1ccc2c(c1)[C@]1(C(=O)N2C)C2=C(CCCC2=O)Oc2cc(C)oc(=O)c21,2,4,1,5,-1,.,.,.,.
O=C(CSCC(=O)N1CCOCC1)Nc1nc(-c2ccccc2)cs1,1,-9,1,3,-4,.,.,.,.
